Measurements from PubChem BioAssay (NCI).
The panel holds about 83,000 compounds, 20% with a hit somewhere; the sample as a whole holds those more often.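 Single-dose data. Exposure time 48 hours. Values below 10 considered active.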 Unmarked numbers belong to inactive results. Activity calls are given as the source filed them.

What was measured:
Assay in all cases: NCI-60 one-dose screen, 48 h (100 = growth as untreated, 0 = no growth, -100 = all killed)
Conditions in all cases: 10 µM unless noted
HCT-15 colon = test system: HCT-15 colon
HT29 colon = test system: HT29 colon
SNB-75 CNS = test system: SNB-75 CNS
SNB-19 CNS = test system: SNB-19 CNS
U251 CNS = test system: U251 CNS
PC-3 prostate = test system: PC-3 prostate
SK-MEL-5 melanoma = test system: SK-MEL-5 melanoma
UACC-62 melanoma = test system: UACC-62 melanoma
LOX IMVI melanoma = test system: LOX IMVI melanoma
SK-MEL-28 melanoma = test system: SK-MEL-28 melanoma

Row | SMILES | growth (HCT-15 colon) | growth (HT29 colon) | growth (SNB-75 CNS) | growth (SNB-19 CNS) | growth (U251 CNS) | growth (PC-3 prostate) | growth (SK-MEL-5 melanoma) | growth (UACC-62 melanoma) | growth (LOX IMVI melanoma) | growth (SK-MEL-28 melanoma)
1 | COc1cc(-c2nn(C(C)(C)C)cc2-c2ccnc(NCCCNS(=O)(=O)c3cccc(F)c3)n2)ccc1Cl | 63.7% | 65.1% | 46.2% | 93.4% | 88.3% | 51.3% | 81.8% | 69.2% | 67.2% | 91.6%
2 | COc1ccc([C@H]2c3[nH]c4ccccc4c3C[C@H]3C(=O)N(C4CCN(Cc5c(Cl)cccc5Cl)CC4)CC(=O)N23)c(OC)c1 | 92.4% | 103% | 99.3% | 95.5% | 95.8% | 72.7% | 95.7% | 84.1% | 98.6% | 101%
3 | C=CC(=O)N1CCC=C(c2cc3c(N[C@H](C)c4ccccc4)ncnc3[nH]2)C1 | 73.2% | 66.5% | 3.25% (active) | 77.1% | 84.2% | 68.9% | 85.7% | 68.5% | 57.5% | 91.6%
4 | O=C(c1ccc(O)cc1)[C@@H]1CN[C@@]2(C(=O)Nc3ccccc32)[C@H]1c1ccc(F)cc1 | 94.8% | 110% | 103% | 92.8% | 102% | 88.8% | 101% | 86% | 110% | 105%
5 | C=C(C=O)[C@@H]1CC[C@]2(COC(C)=O)CC[C@]3(C)C(CC[C@@H]4[C@@]5(C)CC[C@H](OC(C)=O)C(C)(C)[C@@H]5CC[C@]43C)[C@@H]12 (stereo not given in full) | -42.7% (active) | 4.87% (active) | 32.1% | 5.36% (active) | -50.7% (active) | 6.79% (active) | -96.9% (active) | -15.7% (active) | -83.6% (active) | -42.8% (active)
6 | Nc1nc(Nc2ccccc2SSc2ccccc2Nc2nc(N)nc(-c3ccc4ccccc4c3)n2)nc(-c2ccc3ccccc3c2)n1 | 66.9% | 102% | 45.9% | 92.9% | 45.7% | 45.5% | 92.3% | 85% | -70.7% (active) | 102%
7 | CNC(=O)c1cc(-c2ccc(NS(=O)(=O)c3ccc(C)cc3)cc2)nc2cccnc12 | 105% | 109% | 104% | 99.8% | 101% | 99.7% | 103% | 90.4% | 100% | 119%
8 | C=C(C)[C@@H]1CC[C@]2(COC)CC[C@]3(C)[C@H](CC[C@@H]4[C@@]5(C)CCCNC(C)(C)[C@@H]5CC[C@]43C)[C@@H]12 | 2.81% (active) | 13.7% | 76.3% | 66.5% | 22.2% | 39.5% | 48.1% | 75.2% | -90.8% (active) | -61.2% (active)
9 | CCOc1ccc(NC2=C(Cl)C(=O)c3nc(C)ccc3C2=O)cc1 | -83.2% (active) | 15.9% | 96.5% | 44.7% | 15.6% | 10.4% | -98.6% (active) | -43.3% (active) | -76.4% (active) | 8.93% (active)
10 | Cc1ccc2c(c1)C13C(=C2Br)CCCN1C(=O)c1ccccc13 (stereo not given) | 73% | 98.9% | 89.9% | 89.2% | 97.5% | 67.9% | 88% | 67.4% | 103% | 92.5%
11 | COc1ccc2[nH]cc(/C=N/Nc3nc4ccccc4s3)c2c1 | 22.9% | 59.9% | 66.5% | 80% | 55.7% | 33.2% | 83.7% | 73.1% | 30.7% | 83.1%
12 | CC(C)C[C@@H]1N[C@@]2(C(=O)Nc3ccccc32)[C@@H](c2ccc(F)cc2)[C@@H]1C(=O)c1ccc(O)cc1 | 93% | 105% | 96.8% | 95.1% | 97.1% | 63.6% | 93.5% | 69% | 92.4% | 103%
13 | CCCCCc1ccc(S(=O)(=O)Nc2cc(-c3csc(NC(=O)CN4CCN(C)CC4)n3)ccc2OC)cc1 | -58.9% (active) | -31.1% (active) | 91.2% | 6.64% (active) | -18.2% (active) | 23.2% | -93.5% (active) | -58.5% (active) | -94% (active) | -69.4% (active)
14 | Nc1cc(-c2c[nH]c3ccc(Br)cc23)nc2cc(-c3c[nH]c4ccc(Br)cc34)nn12 | 2.64% (active) | -33.8% (active) | 41.9% | 41.2% | -47.8% (active) | 14.5% | 36.7% | 11.6% | -52.8% (active) | 49.9%
15 | CC1(C)[C@@H](O)CC[C@]2(C)[C@H]3CC[C@@H]4[C@H]5[C@H](C(=O)/C=C\c6ccccn6)CC[C@]5(O)CC[C@@]4(C)[C@]3(C)CC[C@@H]12 | 15% | 28% | 26.2% | 48.3% | 37.7% | 39.9% | 54.1% | 41.7% | -21.8% (active) | 51.4%
16 | C#Cc1ccc(C(=O)NCc2ccc(/C=C/C(=O)c3nccn3C)cc2)cc1 | 2.77% (active) | 8.87% (active) | 67.3% | 16.9% | 17.3% | 30.7% | 38.8% | 21% | -74.8% (active) | 48.8%
17 | COc1ccc2c(c1)c(CC(=O)[Se]CC(=O)O)c(C)n2C(=O)c1ccc(Cl)cc1 | 93% | 75.5% | 101% | 40.7% | 62% | 93.8% | 56.7% | 63.6% | 72.1% | 90.3%
18 | CCC(CC)N1C(=O)/C(=c2\sc3n(c2=O)NC2C(N=3)N(CC)C(=O)N2CC)c2ccccc21 (stereo not given) | 34.5% | 44.7% | 67.9% | 71.4% | 58.9% | 43.9% | 55.6% | 39.9% | 39.3% | 57%
19 | CCOC(=O)c1c(NC(=O)c2ccccc2C(F)(F)F)sc2c1CCC(=O)C2 | 10.5% | 75.4% | 65.4% | 18.6% | 17.5% | 14.6% | -50.3% (active) | 13% | 3.5% (active) | 80.1%
20 | NC(N)=Nc1ccc(Oc2cccc(NC(N)=Nc3ccc(I)cc3F)c2)cc1 | 86.9% | 62.5% | 73.2% | 20.7% | 47.4% | 27.5% | 74% | 77.8% | 48% | 85.7%
21 | COc1cc(-c2nc(SCCC(C)C)nc(NNC(=O)c3ccncc3)c2C#N)cc(OC)c1OC | 78.1% | 42.9% | 27.1% | 66% | 79.7% | 78.6% | 84.4% | 38.1% | 53.4% | 85.8%
22 | Cc1ccc(-n2cc(/C=C/C(=O)c3ccc(O)cc3)c(-c3ccc(S(C)(=O)=O)cc3)n2)cc1 | 26% | 28.6% | 87.5% | 75.6% | 72.3% | 69.9% | 61.7% | 59.6% | 41.9% | 82.3%
23 | CC(C)(C)c1ccc(-c2nnc(-c3nc4ccccc4nc3Cl)o2)cc1 | 81.9% | 116% | 96.4% | 95.8% | 98.2% | 92.4% | 98.1% | 72.7% | 90% | 68.4%
24 | CC(C)(C)CC(C)(C)n1nnnc1C(Nc1nccs1)c1cc2cccc3ccc4cccc1c4c32 (stereo not given) | 94.9% | 104% | 91.5% | 89.9% | 98.1% | 96.9% | 100% | 68.4% | 97% | 101%
25 | N/C(=N\C(N)=N\c1nc2ccccc2s1)c1ccc2ccccc2c1 | 69% | 104% | 48.5% | 94.7% | 47.9% | 50.6% | 97.4% | 93.4% | -45.7% (active) | 95.5%
26 | O=[N+]([O-])c1cc(/C=N/Nc2nc(N/N=C/c3ccc(Cl)c([N+](=O)[O-])c3)nc(N3CCCCC3)n2)ccc1Cl | 49.7% | 7.43% (active) | 136% | 72.6% | 18.5% | 53.4% | 77.8% | 43.1% | 66% | 62.2%
